Source: PubChem (The Scripps Research Institute Molecular Screening Center)
GPR151 activ = activators of human GPR151, primary screen, cell-based, PathHunter beta-arrestin, luminescence | PathHunter beta-arrestin GPR151 cells | activation, % at 11.2 µM | hit rate 1% among 650,000; in the data active = activation above about 4.9%;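 note: 0% = median of compound wells and 100% = cells with positive control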
MITF inh = MITF inhibitors, primary screen, biochemical, AlphaScreen, human. Microphthalmia-associated transcription factor (Homo sapiens), O75030. AlphaScreen MITF homodimerization, bead proximity signal. inhibition, % at 2.6 µM. hit rate 0.91% among 650,000; in the data active = inhibition above about 50%;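 note: 0% = vehicle wells with protein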
TEAD-YAP block = TEAD-YAP interaction inhibition, primary screen, TEAD-YAP interaction inhibitor project, luminescence, HEK-TIYL cells; hit rate 1.4% among 640,000; inhibition, % at 9.12 µM; TEAD-Gal4/YAP UAS-luciferase luminescence; in the data active = inhibition above about 32%;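 note: 0% = median of test compound wells and 100% = reference inhibitor wells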
FBW7 act = FBW7 E3 ligase activators, primary screen, biochemical, AlphaScreen, human; AlphaScreen FBW7–phospho-cyclin E peptide binding, activator screen; normalized activity (activation), % at 26.1 µM; hit rate 0.13% among 650,000; AID 1259310, 2017; in the data active = normalized activity above about 1.9%;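 note: purified mutant Fbw7 with reduced substrate affinity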
GPR151 conf act = GPR151 activators, triplicate retest, confirmation, cell-based, PathHunter beta-arrestin, luminescence; 6,700 tested, under 10 active; activation, % at 11.2 µM; shares compounds with GPR151 activ; GPR151 PathHunter beta-arrestin cells, 90 min; % of EA-reagent control over plate median;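 active = mean percent activation across replicates above the confirmation screen cutoff of 4.91%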
GPR119 ag = GPR119 activators in beta-arrestin cells, counter-screen for GPR151 activator project, cell-based, PathHunter beta-arrestin, luminescence, triplicate | shares compounds with GPR151 activ | 90 min; 0 = compound-well median, 100 = enzyme-acceptor control | activation, % at 11.2 µM | hit rate 0.3% among 6,700 | AID 1508611, 2020;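 active = mean percent activation in the counterscreen above 29.09%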;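 note: counterscreen on off-target GPR119 to flag nonselective hits from the GPR151 activator screen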
Target sequence (Q8TDV5 whole entry, looked up): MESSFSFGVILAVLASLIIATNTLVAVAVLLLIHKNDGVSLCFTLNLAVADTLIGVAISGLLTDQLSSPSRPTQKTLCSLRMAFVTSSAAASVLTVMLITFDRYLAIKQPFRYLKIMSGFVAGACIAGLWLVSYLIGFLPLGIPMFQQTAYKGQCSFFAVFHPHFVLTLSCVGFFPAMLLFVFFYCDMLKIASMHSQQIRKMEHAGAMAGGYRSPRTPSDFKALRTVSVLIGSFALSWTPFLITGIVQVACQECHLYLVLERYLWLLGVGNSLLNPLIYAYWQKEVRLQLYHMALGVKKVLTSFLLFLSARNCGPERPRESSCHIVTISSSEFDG
An asterisk follows results filed as active; . = not tested or not shown. A selection: hits, their analogues and other compounds. The true share with any hit is near 3.5%.

SMILES	GPR151 activ	MITF inh	TEAD-YAP block	FBW7 act	GPR151 conf act	GPR119 ag
O=C(O)C(=O)/C=C(\O)c1ccc(Cl)cc1	13*	3	11	0	0	6
Cc1cccc(OCC(=O)Nc2cccc(O)c2)c1	5.9*	-10	-18	0	0	-9
Cc1ccc(N(CC(=O)NC2CC3CCC2C3)S(C)(=O)=O)cc1Cl (centres undefined)	2	11	5	0	.	.
COC(=O)c1cccc(NC(=O)COc2ccc(C(C)C)c(C)c2)c1	0	17	-7	1	.	.
O=c1nc(SCc2cccc3ccccc23)c2c(n1CCCO)CCCC2	0	-11	1	0	.	.
Cc1ccc(-c2nnn(CC(=O)NC3CCCCC3)n2)c(-n2cnnn2)c1	3	15	1	1	.	.
CC1CC(NNc2ccc([N+](=O)[O-])cc2[N+](=O)[O-])N(C)C(=S)N1 (centres undefined)	2	-2	-1	0	.	.
O=c1c2ccccc2ncn1Cc1c(F)cccc1F	4.9*	-2	1	0	-1	-15
O=C(CC(=O)c1ccccc1O)c1ccc(Br)cc1	5.4*	-9	-30	0	-1	-8
O=C(NCCc1ccccc1)C1CCN(C2CCN(Cc3ccccc3O)CC2)CC1	0	8	2	0	.	.
O=C(CN1C(=O)c2cccc([N+](=O)[O-])c2C1=O)OCC(=O)c1ccccc1Cl	2	15	2	0	.	.
Cc1nn(-c2ccccc2)c(Cl)c1/C=C1\SC(=S)NC1=O	5.3*	4	1	0	1	9
CC(O)CNc1nc2ccccc2n1CC(=O)N1CCc2ccccc21 (centres undefined)	10.0*	0	6	0	-1	9
O=C(Cn1cc(C(=O)c2ccc(F)cc2)c(=O)c2ccccc21)Nc1ccc2c(c1)OCO2	0	2	-6	0	.	.
Cc1ccccc1C(=O)Nc1ccc(S(=O)(=O)N2CCN(C)CC2)cc1	6.7*	-6	3	0	0	7
Cc1cc2oc(C(=O)NCCc3ccc(S(N)(=O)=O)cc3)c(C)c2cc1C	10.0*	9	10	0	1	-3
O=C(O)c1cc(C2COc3ccccc3O2)nc2ccc(-c3cn[nH]c3)cc12 (centres undefined)	13*	21	4	0	1	3
Cc1ccc(C2=C/C(=C/c3ccccn3)C(=O)O2)c(C)c1	5.3*	1	-44	0	2	-9
CS(=O)(=O)N(CC(N)=O)c1ccc(Cl)cc1Cl	-2	9	4	1	.	.
CCOC(=O)CSc1nnnn1-c1ccccc1OCC	1	8	-5	0	.	.
Cc1ccc(NC(=O)NCC2(O)CCCC2)cc1C	7.5*	12	-29	0	1	-3
CCOC(=O)c1ccccc1NC(=O)CN(c1ccccc1OCC)S(C)(=O)=O	1	-8	-11	0	.	.
CCOC(=O)c1cccc(NC(=O)COc2ccc(C(C)C)c(C)c2)c1	5.0*	10	-11	1	0	4
CCOc1cccc(C(=O)NC(=S)Nc2ccccc2[N+](=O)[O-])c1	0	19	-5	0	.	.
O=C(CO)N/N=C\c1c(F)cccc1Cl	0	13	31	0	.	.
COc1ccccc1N1CCN(C(c2ccc(N(C)C)cc2)c2nnnn2C(C)C)CC1 (centres undefined)	5.3*	8	0	0	1	5
COCc1ccc(-c2nccnc2NS(=O)(=O)c2ccc(C)cc2)cc1	-1	16	6	0	.	.
Cc1cc(C)nc(SCC(=O)NNC(=O)c2ccccc2Br)n1	6.0*	20	11	0	0	0
O=C(CN1C(=O)c2cccc([N+](=O)[O-])c2C1=O)OCc1ccc(C(=O)c2ccccc2)cc1	4	4	-4	1	.	.
